According to PubChem BioAssay (EPA / NIEHS):
Several values for one entry are separate records, joined by “and”; a condition that tells them apart may be missing. Equal values may be shown once. Results filed as inconclusive are left out. Activity calls are given as the source filed them. How the source made its calls: active means hit-call score of the fitted dose curve at least 0.9, where 1 is the maximum; inconclusive means response in the unintended direction; inactive means score below 0.9.

Biological target: rabbit Imidazoline 2 Central (I2C), CKB (gene 100009085) (UniProt P00567)
Test: NVS_ENZ_rabI2C: NovaScreen (NVS) Enzymatic Assay for rabbit Imidazoline 2 Central (I2C) (AID 2283228)
How it was run: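 Rabbit brain membranes, cell-free; readout by filter-based scintillation counting 1.5 hours after dosing, loss of signal vs DMSO. Initial duplicate test at 25 uM, then concentration-response with 50 uM top concentration.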

Chain of rabbit Imidazoline 2 Central (I2C), CKB (gene 100009085) (P00567 whole entry, looked up): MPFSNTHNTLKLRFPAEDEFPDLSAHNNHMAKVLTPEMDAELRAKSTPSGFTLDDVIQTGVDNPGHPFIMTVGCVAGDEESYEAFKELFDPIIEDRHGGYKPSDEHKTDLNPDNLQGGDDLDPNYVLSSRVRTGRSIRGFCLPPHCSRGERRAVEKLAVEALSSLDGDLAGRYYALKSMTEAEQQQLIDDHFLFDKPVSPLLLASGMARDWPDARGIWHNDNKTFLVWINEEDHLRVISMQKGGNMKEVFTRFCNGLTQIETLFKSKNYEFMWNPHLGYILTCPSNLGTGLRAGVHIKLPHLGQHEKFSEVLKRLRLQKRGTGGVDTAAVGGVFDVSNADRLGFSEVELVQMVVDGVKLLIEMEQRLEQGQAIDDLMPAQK

Question: How did the AC50 turn out when `CCCCNC(=O)n1c(NC(=O)OC)nc2ccccc21` was run?
Answer: Its AC50 is 14.2 µM (active).

Question: `CNC(=S)S` was tested. Which outcome did it give?
Answer: The outcome was “inactive”.

Question: For `O=C(Nc1ccccc1)Nc1ccnc(Cl)c1`, which outcome is on record?
Answer: The outcome was “inactive”.

Biological target: sheep Cyclooxygenase-2 (Cox2), PTGS2 (gene 443460) (UniProt P79208)
Test: NVS_ENZ_oCOX2: NovaScreen (NVS) Enzymatic Assay for sheep Cyclooxygenase-2 (Cox2) (AID 2283231)
How it was run: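 Enzyme from ovine placenta, cell-free; colorimetric absorbance read 0.66 hour after dosing, loss of signal vs DMSO. Screened in duplicate at 25 uM, then concentration-response up to 50 uM.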

Chain of sheep Cyclooxygenase-2 (Cox2), PTGS2 (gene 443460) (P79208 whole entry, looked up): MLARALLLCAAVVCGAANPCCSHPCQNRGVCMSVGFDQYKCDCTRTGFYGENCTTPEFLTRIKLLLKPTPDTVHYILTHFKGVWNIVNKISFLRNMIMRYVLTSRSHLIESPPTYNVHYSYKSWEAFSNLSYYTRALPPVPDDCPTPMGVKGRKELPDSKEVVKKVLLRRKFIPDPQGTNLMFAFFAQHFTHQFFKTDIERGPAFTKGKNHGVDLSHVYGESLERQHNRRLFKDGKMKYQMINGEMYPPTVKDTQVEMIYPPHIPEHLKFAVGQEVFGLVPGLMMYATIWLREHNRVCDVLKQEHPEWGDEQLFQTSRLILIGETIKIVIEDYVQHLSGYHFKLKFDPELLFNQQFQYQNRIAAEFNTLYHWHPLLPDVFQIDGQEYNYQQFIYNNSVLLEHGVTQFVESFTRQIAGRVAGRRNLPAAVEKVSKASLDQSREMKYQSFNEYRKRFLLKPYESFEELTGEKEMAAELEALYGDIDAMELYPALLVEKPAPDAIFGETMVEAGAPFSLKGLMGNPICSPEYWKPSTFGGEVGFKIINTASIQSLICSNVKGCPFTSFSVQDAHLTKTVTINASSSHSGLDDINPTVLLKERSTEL

Question: Which outcome does the source give for `CCCN(CCC)c1c([N+](=O)[O-])cc(S(N)(=O)=O)cc1[N+](=O)[O-]` here?
Answer: Its outcome is “inactive”.

Question: How did the AC50 turn out when `CCNc1nc(Cl)nc(NC(C)C)n1` was run?
Answer: Its AC50 is 7.07 µM (active) and 12.4 µM (active).

Question: For `CON(C)C(=O)Nc1ccc(Cl)c(Cl)c1`, which outcome is on record?
Answer: The outcome was “inactive”.

Question: `C=CC1(C)OC(=O)N(c2cc(Cl)cc(Cl)c2)C1=O` (configuration not stated) was tested. Which AC50 did it give?
Answer: Its AC50 is 5.97 µM (active).

Biological target: rat Adenylate Cyclase, Forskolin Stimulated, Adcy5 (gene 64532) (UniProt Q04400)
Test: NVS_ENZ_rACFSKBinding: NovaScreen (NVS) Enzymatic Assay for rat Adenylate Cyclase, Forskolin Stimulated (AID 2283232)
How it was run: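 Chemicals were first tested at 25 uM in duplicate, then hits run as concentration series with top concentration 50 uM. Enzyme source was rat forebrain membranes; radiometric filter read-out after 1 h, referenced to DMSO.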

Chain of rat Adenylate Cyclase, Forskolin Stimulated, Adcy5 (gene 64532) (Q04400 whole entry, looked up): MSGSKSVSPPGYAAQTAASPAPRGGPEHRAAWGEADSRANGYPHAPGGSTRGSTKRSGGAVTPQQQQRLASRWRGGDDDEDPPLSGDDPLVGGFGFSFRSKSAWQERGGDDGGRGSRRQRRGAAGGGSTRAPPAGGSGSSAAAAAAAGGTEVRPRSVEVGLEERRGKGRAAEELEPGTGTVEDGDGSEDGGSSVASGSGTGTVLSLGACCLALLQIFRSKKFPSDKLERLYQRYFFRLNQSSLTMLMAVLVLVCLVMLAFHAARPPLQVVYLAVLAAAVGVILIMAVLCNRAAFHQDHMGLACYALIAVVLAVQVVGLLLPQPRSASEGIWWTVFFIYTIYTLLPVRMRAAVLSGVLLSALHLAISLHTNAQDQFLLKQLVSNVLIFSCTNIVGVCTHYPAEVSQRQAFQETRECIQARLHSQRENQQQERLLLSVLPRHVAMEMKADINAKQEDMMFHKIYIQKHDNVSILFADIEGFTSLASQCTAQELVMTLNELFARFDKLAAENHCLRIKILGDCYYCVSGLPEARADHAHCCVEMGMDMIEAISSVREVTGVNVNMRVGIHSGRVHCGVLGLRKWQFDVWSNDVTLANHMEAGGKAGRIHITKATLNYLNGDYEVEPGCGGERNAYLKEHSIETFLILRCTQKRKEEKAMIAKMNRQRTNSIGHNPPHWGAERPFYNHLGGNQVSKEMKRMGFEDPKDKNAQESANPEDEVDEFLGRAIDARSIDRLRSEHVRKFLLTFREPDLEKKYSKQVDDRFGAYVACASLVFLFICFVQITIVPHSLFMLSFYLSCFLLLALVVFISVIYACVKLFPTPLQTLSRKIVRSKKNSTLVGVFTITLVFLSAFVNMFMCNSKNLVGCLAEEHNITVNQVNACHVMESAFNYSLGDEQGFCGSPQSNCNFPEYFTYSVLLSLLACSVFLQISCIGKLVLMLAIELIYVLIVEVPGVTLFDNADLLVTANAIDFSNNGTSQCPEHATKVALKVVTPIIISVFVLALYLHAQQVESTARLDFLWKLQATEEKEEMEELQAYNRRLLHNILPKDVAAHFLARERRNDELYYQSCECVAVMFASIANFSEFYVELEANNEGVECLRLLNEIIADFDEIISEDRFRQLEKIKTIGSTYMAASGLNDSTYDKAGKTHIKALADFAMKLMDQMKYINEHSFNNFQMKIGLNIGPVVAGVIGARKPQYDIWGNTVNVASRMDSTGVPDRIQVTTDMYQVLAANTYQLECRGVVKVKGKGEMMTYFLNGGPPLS

Question: Which outcome does the source give for `CCCCNC(=O)n1c(NC(=O)OC)nc2ccccc21` here?
Answer: Its outcome is “inactive”.

Question: With `CCCN(CCC)c1c([N+](=O)[O-])cc(S(N)(=O)=O)cc1[N+](=O)[O-]` as the compound, how does the outcome read?
Answer: Its outcome is “inactive”.

Question: For `CNC(=S)S`, which outcome is on record?
Answer: Its outcome is “inactive”.

Question: With `CS/C(C)=N/OC(=O)N(C)SN(C)C(=O)O/N=C(\C)SC` as the compound, how does the AC50 read?
Answer: The AC50 was 6.77 µM (active).

Question: How did the outcome turn out when `CC(C)Oc1cc(-n2nc(C(C)(C)C)oc2=O)c(Cl)cc1Cl` was run?
Answer: Its outcome is “inactive”.

Question: `CN(C)C(=S)SSC(=S)N(C)C` was tested. Which AC50 did it give?
Answer: The AC50 was 6.85 µM (active).

Question: How did the AC50 turn out when `CCCCNC(=O)OCC#CI` was run?
Answer: Its AC50 is 18.1 µM (active) and 19.4 µM (active).

Biological target: rat Acetylcholinesterase (AChE), Ache (gene 83817) (UniProt P37136)
Test: NVS_ENZ_rAChE: NovaScreen (NVS) Enzymatic Assay for rat Acetylcholinesterase (AChE) (AID 2283233)
How it was run: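 Compounds first screened at 25 uM in duplicate, then those passing threshold tested in concentration series up to 50 uM, against AChE from rat brain membranes. Enzyme activity read by absorbance at 0.33 h; inhibition scored versus DMSO.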

Chain of rat Acetylcholinesterase (AChE), Ache (gene 83817) (P37136 whole entry, looked up): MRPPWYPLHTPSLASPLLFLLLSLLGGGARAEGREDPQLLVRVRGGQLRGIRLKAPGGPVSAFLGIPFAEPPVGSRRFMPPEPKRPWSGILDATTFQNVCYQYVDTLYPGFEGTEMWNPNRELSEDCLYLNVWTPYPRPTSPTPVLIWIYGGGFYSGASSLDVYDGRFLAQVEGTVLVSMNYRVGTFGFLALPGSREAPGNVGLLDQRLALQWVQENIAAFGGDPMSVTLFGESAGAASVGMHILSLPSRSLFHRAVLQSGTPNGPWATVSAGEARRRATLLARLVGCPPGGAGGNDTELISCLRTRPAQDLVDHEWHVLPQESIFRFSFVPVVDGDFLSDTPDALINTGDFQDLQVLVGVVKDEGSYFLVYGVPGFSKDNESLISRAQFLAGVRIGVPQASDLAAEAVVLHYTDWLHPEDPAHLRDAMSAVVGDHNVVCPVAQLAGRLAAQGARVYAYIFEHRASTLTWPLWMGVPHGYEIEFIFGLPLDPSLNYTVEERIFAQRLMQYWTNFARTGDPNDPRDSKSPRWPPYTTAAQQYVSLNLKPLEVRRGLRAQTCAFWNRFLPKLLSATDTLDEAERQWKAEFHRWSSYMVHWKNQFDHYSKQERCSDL

Question: How did the AC50 turn out when `CNC(=O)ON=CC(C)(C)SC` was run?
Answer: Its AC50 is 6.41 µM (active).

Question: `CS/C(C)=N/OC(=O)N(C)SN(C)C(=O)O/N=C(\C)SC` was tested. Which AC50 did it give?
Answer: The AC50 was 2 µM (active).

Question: With `COC(=O)C=C(C)OP(=O)(OC)OC` as the compound, how does the AC50 read?
Answer: Its AC50 is 1.52 µM (active).

Question: Which outcome does the source give for `COP(=S)(OC)Oc1nc(Cl)c(Cl)cc1Cl` here?
Answer: Its outcome is “inactive”.

Biological target: rat Catechol-O-Methyl Transferase (COMT), Comt (gene 24267) (UniProt P22734)
Test: NVS_ENZ_rCOMT: NovaScreen (NVS) Enzymatic Assay for rat Catechol-O-Methyl Transferase (COMT) (AID 2283235)
How it was run: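 Rat dorsal striatum extract served as COMT source; product quantified by HPLC/spectrophotometry, read at 0 h after dosing. Primary single-concentration screen at 25 uM, followed by concentration series to a 50 uM maximum.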

Chain of rat Catechol-O-Methyl Transferase (COMT), Comt (gene 24267) (P22734 whole entry, looked up): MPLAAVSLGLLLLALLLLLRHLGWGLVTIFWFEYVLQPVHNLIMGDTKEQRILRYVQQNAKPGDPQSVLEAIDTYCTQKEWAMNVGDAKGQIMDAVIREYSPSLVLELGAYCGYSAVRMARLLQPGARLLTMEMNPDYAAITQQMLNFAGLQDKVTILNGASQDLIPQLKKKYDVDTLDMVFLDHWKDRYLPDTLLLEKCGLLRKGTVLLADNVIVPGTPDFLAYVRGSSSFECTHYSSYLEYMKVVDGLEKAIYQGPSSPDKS

Question: Which AC50 does the source give for `N#Cc1cc(Br)c(O)c(Br)c1` here?
Answer: Its AC50 is 0.677 µM (active).

Question: How did the outcome turn out when `COC(=O)N(OC)c1ccccc1COc1ccn(-c2ccc(Cl)cc2)n1` was run?
Answer: Its outcome is “inactive”.

Question: With `CCOC(=O)CC(SP(=S)(OC)OC)C(=O)OCC` (configuration not stated) as the compound, how does the outcome read?
Answer: The outcome was “inactive”.

Question: Which outcome does the source give for `COP(=S)(OC)Oc1nc(Cl)c(Cl)cc1Cl` here?
Answer: Its outcome is “inactive”.

Biological target: rat Constitutive Nitric Oxide Synthase (CNOS), Nos1 (gene 24598) (UniProt P29476)
Test: NVS_ENZ_rCNOS: NovaScreen (NVS) Enzymatic Assay for rat Constitutive Nitric Oxide Synthase (CNOS) (AID 2283236)
How it was run: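 Single 25 uM duplicate screen, then concentration series to 50 uM for chemicals meeting threshold. Rat brain membrane-derived CNOS activity detected radiometrically by filtration and scintillation counting, 1 h after compound addition; DMSO as baseline.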

Chain of rat Constitutive Nitric Oxide Synthase (CNOS), Nos1 (gene 24598) (P29476 whole entry, looked up): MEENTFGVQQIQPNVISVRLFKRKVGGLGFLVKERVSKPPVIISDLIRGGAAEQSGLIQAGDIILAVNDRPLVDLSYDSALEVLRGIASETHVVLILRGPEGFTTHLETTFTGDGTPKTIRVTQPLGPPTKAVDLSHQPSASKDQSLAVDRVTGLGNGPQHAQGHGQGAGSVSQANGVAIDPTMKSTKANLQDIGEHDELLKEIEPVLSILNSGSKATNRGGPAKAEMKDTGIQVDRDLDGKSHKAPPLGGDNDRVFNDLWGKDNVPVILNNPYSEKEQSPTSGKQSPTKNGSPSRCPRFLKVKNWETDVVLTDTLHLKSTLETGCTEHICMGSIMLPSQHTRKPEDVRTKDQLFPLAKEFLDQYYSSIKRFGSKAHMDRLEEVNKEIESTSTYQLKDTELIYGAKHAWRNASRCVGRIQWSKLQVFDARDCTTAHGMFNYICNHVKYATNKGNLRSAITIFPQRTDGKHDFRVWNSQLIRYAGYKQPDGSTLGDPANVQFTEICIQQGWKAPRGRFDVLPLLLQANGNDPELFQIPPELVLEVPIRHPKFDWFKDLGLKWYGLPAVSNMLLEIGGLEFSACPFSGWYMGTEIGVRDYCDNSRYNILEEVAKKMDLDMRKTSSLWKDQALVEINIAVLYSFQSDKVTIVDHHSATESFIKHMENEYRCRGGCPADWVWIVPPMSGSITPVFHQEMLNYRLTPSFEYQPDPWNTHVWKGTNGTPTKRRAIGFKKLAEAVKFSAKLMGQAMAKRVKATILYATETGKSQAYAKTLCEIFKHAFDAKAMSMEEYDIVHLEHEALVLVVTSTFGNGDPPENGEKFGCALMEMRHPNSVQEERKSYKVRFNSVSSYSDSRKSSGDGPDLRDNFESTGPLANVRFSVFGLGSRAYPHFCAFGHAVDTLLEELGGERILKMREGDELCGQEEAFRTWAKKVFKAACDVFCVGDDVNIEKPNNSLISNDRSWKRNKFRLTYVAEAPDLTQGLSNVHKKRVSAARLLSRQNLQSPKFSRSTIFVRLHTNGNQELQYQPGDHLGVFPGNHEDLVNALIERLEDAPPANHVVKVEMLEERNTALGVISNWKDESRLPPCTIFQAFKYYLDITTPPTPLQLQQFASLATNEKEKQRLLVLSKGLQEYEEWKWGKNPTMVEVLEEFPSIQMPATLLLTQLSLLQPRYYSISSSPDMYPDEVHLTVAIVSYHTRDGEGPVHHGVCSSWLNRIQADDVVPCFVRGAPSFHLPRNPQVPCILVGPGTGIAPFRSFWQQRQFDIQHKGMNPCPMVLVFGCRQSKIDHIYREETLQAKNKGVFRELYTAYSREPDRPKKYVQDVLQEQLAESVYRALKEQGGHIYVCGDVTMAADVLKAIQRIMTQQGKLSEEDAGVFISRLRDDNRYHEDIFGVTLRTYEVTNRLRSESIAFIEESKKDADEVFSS

Question: For `CCCN(CCC)c1c([N+](=O)[O-])cc(S(N)(=O)=O)cc1[N+](=O)[O-]`, which outcome is on record?
Answer: Its outcome is “inactive”.

Question: `CCCCC(CC)COC(=O)c1ccccc1C(=O)OCC(CC)CCCC` (configuration not stated) was tested. Which outcome did it give?
Answer: Its outcome is “inactive”.

Question: Which outcome does the source give for `CCOP(=S)(OCC)SCn1c(=O)oc2cc(Cl)ccc21` here?
Answer: Its outcome is “inactive”.

Question: With `CCCCOC(=O)c1ccccc1C(=O)OCCCC` as the compound, how does the outcome read?
Answer: Its outcome is “inactive”.

System: rat Monoamine Oxidase, MAO-A, Peripheral (MAOAP), gene 29253
Test: NVS_ENZ_rMAOAP: NovaScreen (NVS) Enzymatic Assay for rat Monoamine Oxidase, MAO-A, Peripheral (MAOAP) (AID 2283237)
Method: NVS_ENZ_rMAOAP is a biochemical, single-readout assay that uses extracted gene-proteins from Rat liver mitochondrial membranes in a tissue-based cell-free assay. Measurements were taken 1.17 hours after chemical dosing in a 96-well plate.NVS_ENZ_rMAOAP is one of one assay component(s) measured or calculated from the NVS_ENZ_rMAOAP assay. It is designed to make measurements of enzyme activity, a form of enzyme reporter, as detected with scintillation counting signals by Lysate-based radiodetection technology.Data from the assay component NVS_ENZ_rMAOAP was analyzed into 1 assay endpoint. This assay endpoint, NVS_ENZ_rMAOAP, was analyzed in the positive analysis fitting direction relative to DMSO as the negative control and baseline of activity. Using a type of enzyme reporter, loss-of-signal activity can be used to understand changes in the enzymatic activity as they relate to the gene Maoa. Furthermore, this assay endpoint can be referred to as a primary readout, because this assay has produced multiple assay endpoints where this one serves a enzymatic activity function. To generalize the intended target to other relatable targets, this assay endpoint is annotated to the oxidoreductase intended target family, where the subfamily is monoamine oxidase.
Binding assays used specific radioligands (tritiated, iodinated) with non-radioactive competitive displacement ligands in agonist or antagonist protocols (as indicated) and various reference compounds and inhibitors to titrate specific binding to receptors and transporters. Most enzyme assays (CYPs, kinases, phosphatases, proteases, HDACs) used recombinant protein and specific substrates (fluorescence mostly, some colorimetric and radioactive) and inhibitors, followed by a biochemical separation of substrate and product. All assays for the biochemical HTS were initially run in duplicate at a single concentration (10 uM for CYP450 assays and 25 uM for all others). […] Each assay was run with positive and negative controls, and concurrent controls on every plate. The follow-up (secondary) screen tested active chemical-pairs in concentration series, as well as a few additional assays not tested in the primary screen, some selected negative inactives, and several cases re-run in the concentration series for confirmatory purposes.

Question: For `CC1COC(Cn2cncn2)(c2ccc(Oc3ccc(Cl)cc3)cc2Cl)O1` (configuration not stated), which AC50 is on record?
Answer: The AC50 was 1.3 µM (active).

Question: `C=CCC1=C(C)C(OC(=O)C2C(C=C(C)C)C2(C)C)CC1=O` (configuration not stated) was tested. Which outcome did it give?
Answer: Its outcome is “inactive”.

Question: `CC1=C(C(=O)Nc2ccccc2)SCCO1` was tested. Which outcome did it give?
Answer: The outcome was “inactive”.

Question: For `Cc1ccc(-c2c(Cl)nc(C#N)n2S(=O)(=O)N(C)C)cc1`, which AC50 is on record?
Answer: The AC50 was 3.36 µM (active).

Question: With `CN(C)C(=S)SSC(=S)N(C)C` as the compound, how does the outcome read?
Answer: Its outcome is “inactive”.

Question: With `CCCCNC(=O)OCC#CI` as the compound, how does the AC50 read?
Answer: The AC50 was 36.8 µM (active) and 25 µM (active).
